Values joined by “and” are separate entries in the source; they are usually repeats but may differ in a detail not shown here. Equal values may be shown once. Results filed as inconclusive are left out. Active and inactive are the calls of the source. Unless noted, the call rests on the fitted dose curve; in most records, active means well fitted curve in the direction sought with a large enough effect; inconclusive means small, poorly fitted or top-dose-only effect, or another doubt; inactive means no such curve, though single readings can be large; an effect the other way counts as inactive or inconclusive.
What was measured:
[1] = qHTS to identify inhibitors of the type 1 interferon - major histocompatibility complex class I in skeletal muscle: primary screen against the NCATS Pharmaceutical Collection (AID 1347407);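 further: luminescence of HiBiT knocked into endogenous HLA-B as interferon-induced MHC class I level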; further: potency means the concentration at half of the fitted maximal effect
How it was run: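 Luminescence from HiBiT-tagged endogenous HLA-B*08:01 served as the read-out of IFN-beta-induced MHC class I in CRISPR-engineered C25cl48 myoblasts. Cells received 4 ng/ml IFN-beta plus compound (high final 46 uM, […]) for 24 h.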

[2] = target: Protein phosphatase 1D (Homo sapiens) (UniProt O15297); assay: RapidFire Mass Spectrometry qHTS Assay for Modulators of WT P53-Induced Phosphatase 1 (WIP1) (AID 1347424);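 further: amount of dephosphorylated VEPPL-S-QETFS peptide product formed by WIP1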; further: potency means the concentration at half of the fitted maximal effect
How it was run: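 WIP1 (10 nM final) was preincubated 1 h at room temperature with compounds in Tris-HCl pH 7.5, 30 mM MgCl2, TCEP, EGTA, BSA; 2 uM VEPPL-pS-QETFS phosphopeptide was added for 5 min, quenched with formic acid, and dephosphorylated product quantified by RapidFire MS.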

[3] = target: Protein phosphatase 1D (Homo sapiens) (UniProt O15297); assay: Rhodamine-PBP qHTS Assay for Modulators of WT P53-Induced Phosphatase 1 (WIP1) (AID 1347425)
How it was run: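 WIP1 (5 nM final) was preincubated with compound for 1 hour at room temperature. It then dephosphorylated 10 uM VEPPL-pS-QETFS peptide in Tris-HCl pH 7.5 with 30 mM MgCl2. Released Pi was detected by 10 uM Rh-PBP fluorescence (ex 525/em 598 nm) read at 1-min intervals for 11 min, as delta f1 - f0.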

[4] = Primary qHTS for inhibitors of La Crosse Virus (LACV) - induced cell death in SH-SY5Y cells (AID 1508616);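 further: top concentration of the series differs between compounds; higher means more rescue of cells from virus-induced death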
How it was run: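 Protection against LACV-induced cell death is scored in SH-SY5Y cells exposed to compounds and virus (0.01 MOI) for 6 days. Data normalized to virus-infected DMSO wells and virus-free DMSO wells.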

[5] = target: Calcium and integrin-binding protein 1 (Homo sapiens) (UniProt Q99828); assay: Primary qHTS for Identification of Calcium Integrin Binding Protein 1 (CIB1) Competitor (AID 1508620); further: potency means the concentration at half of the fitted maximal effect
How it was run: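 Fluorescence polarization competition: CIB1-GST (1 uM final) preincubated with compound 15 min at room temperature, then FITC-labeled alphaIIb peptide (100 nM final) added for another 15 min. Polarization read at Ex 480/Em 540.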

[6] = Primary qHTS for inhibitors of SARS-S pseudo-typed particle cell entry (AID 1479145; calls by dose curve; further: nearly all actives have a fitted effect of over 45% in size; further: potency means the concentration at half of the fitted maximal effect)
[7] = Primary qHTS for Huh7 cytotoxicity: counterscreen for inhibitors of MERS-S pseudotyped particle cell entry (AID 1479147; calls by dose curve; further: potency means the concentration at half of the fitted maximal effect)
[8] = Primary qHTS for inhibitors of MERS-S pseudo-typed particle cell entry (AID 1479149; calls by dose curve; further: nearly all actives have a fitted effect of over 60% in size; further: potency means the concentration at half of the fitted maximal effect)
[9] = target: Calcium and integrin-binding protein 1 (Homo sapiens) (UniProt Q99828); assay: Confirmatory qHTS for Identification of Calcium Integrin Binding Protein 1 (CIB1) Competitor (AID 1508617); further: nearly all actives have a fitted effect of over 65% in size
How it was run: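 FP competition: CIB1-GST (1 uM final) in 5 mM HEPES pH 7.4, 125 mM NaCl, 5 mM CaCl2, 0.01% Tween20 preincubated 15 min RT with compounds (up to 114 uM), then FITC-alphaIIb peptide (100 nM), 15 min RT; Ex 480/Em 540.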

[10] = Primary qHTS for Vero E6 cytotoxicity: counterscreen for inhibitors of SARS-S pseudo-typed particle cell entry (AID 1479150; calls by dose curve)
[11] = Counterscreen qHTS for small molecule stabilizers of the endoplasmic reticulum resident proteome: GLuc-NoTag assay (AID 1508627); further: potency means the concentration at half of the fitted maximal effect
How it was run: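 SH-SY5Y cells stably expressing constitutively secreted GLuc (no SERCaMP tag) were pre-incubated 5 h, treated with compound for 19 h, then 100 nM thapsigargin for 4 h at 37C; medium GLuc read by coelenterazine luminescence.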

[12] = Confirmatory qHTS for small molecule stabilizers of the endoplasmic reticulum resident proteome: Secreted ER Calcium Modulated Protein (SERCaMP) assay (AID 1508628); further: nearly all actives have a fitted effect of over 40% in size; further: potency means the concentration at half of the fitted maximal effect
How it was run: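 SH-SY5Y cells stably expressing GLuc-SERCaMP, treated 16 h with compound (primary 1.53, 7.67, 38.3 uM; confirmation 11 concentrations, up to 76.6 uM), then 100 nM thapsigargin for 4 h. Secreted Gaussia luciferase in medium read by coelenterazine luminescence.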

Measured: Potency

Calcium and integrin-binding protein 1 (Homo sapiens), sequence (Q99828 whole entry, looked up): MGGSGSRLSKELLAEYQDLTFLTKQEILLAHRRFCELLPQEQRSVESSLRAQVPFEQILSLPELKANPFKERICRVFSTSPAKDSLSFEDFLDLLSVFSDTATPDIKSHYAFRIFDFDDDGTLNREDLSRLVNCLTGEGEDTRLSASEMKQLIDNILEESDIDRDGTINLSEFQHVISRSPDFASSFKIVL
Protein phosphatase 1D (Homo sapiens), sequence (O15297 whole entry, looked up): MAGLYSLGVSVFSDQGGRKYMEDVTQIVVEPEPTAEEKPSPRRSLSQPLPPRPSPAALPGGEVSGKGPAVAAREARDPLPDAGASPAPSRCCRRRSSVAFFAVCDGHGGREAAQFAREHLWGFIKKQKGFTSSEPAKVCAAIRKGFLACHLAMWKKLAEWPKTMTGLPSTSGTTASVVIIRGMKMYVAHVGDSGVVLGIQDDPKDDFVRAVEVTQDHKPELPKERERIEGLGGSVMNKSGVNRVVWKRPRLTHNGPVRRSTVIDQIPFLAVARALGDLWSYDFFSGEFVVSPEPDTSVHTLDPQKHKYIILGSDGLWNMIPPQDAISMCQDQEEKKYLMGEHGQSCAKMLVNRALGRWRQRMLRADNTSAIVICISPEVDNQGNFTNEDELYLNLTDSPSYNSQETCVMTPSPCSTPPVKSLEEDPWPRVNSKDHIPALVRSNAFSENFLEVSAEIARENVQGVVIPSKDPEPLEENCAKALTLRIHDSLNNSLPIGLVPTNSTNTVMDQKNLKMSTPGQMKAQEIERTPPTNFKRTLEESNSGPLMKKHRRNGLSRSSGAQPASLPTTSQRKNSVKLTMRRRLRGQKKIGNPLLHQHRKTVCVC

C[C@H]1C(=O)O[C@@H]2CCN3CC=C(COC(=O)[C@](C)(O)[C@]1(C)O)[C@H]23
inactive: [1] | [2] | [3] | [4] | [5]

Nc1ccc(N)cc1
inactive: [1] | [2] | [4] | [5]

Cc1ccc([N+](=O)[O-])[c]2c1[O][Hg]2
active: [1] 11.8 µM | [2] 3.98 µM | [6] 10 µM | [7] 2.24 µM | [8] 2.82 µM
inactive: [9]

CNC(=O)Oc1cccc2ccccc12
not listed: [1] | [9] | [11] | [12]
inactive: all other assays above

c1ccc2nc(N3CCNCC3)ccc2c1
inactive: [1] | [3] | [5]

COc1ccc2[nH]cc(CCN(C(C)C)C(C)C)c2c1
inactive: [1] | [2] | [3] | [4] | [5]

COc1cc(CC(C)N)cc2c1OCO2 (configuration not stated)
inactive: [1] | [2] | [3] | [4] | [5]

CN1[C@@H]2CC[C@H]1CC(OC(=O)c1cc(Cl)cc(Cl)c1)C2 (some centres not stated)
inactive: [1] | [2] | [3] | [4] | [5] | [11] | [12]

O=C1NCN(c2ccccc2)C12CCN(CCCOc1ccc(F)cc1)CC2
inactive: [1] | [2] | [3] | [4] | [5]
active: [11] 8.91 µM | [12] 2.51 µM and 3.16 µM

Sc1ccccc1Cl
inactive: [1] | [2] | [3] | [4] | [5]

CC[C@H]1C[C@@H]2C[C@H]3c4[nH]c5ccc(OC)cc5c4CCN(C2)[C@@H]13
inactive: [1] | [2] | [3] | [4] | [5]

Cc1nnc2n1-c1sc(CCc3ccc(CC(C)C)cc3)cc1C(c1ccccc1Cl)=NC2C (configuration not stated)
inactive: [1] | [7] | [10] | [4] | [5]
active: [8] 20 µM

C#C[C@]1(O)C=C[C@H]2[C@@H]3CCC4=CC(=O)CC[C@@H]4[C@H]3CC[C@@]21CC
inactive: [2] | [3] | [7] | [8] | [10] | [4] | [5]

CCOC(=O)NC(C)(C)Cc1ccc(Cl)cc1
inactive: [1] | [2] | [3] | [4] | [5]

C[N+](C)(C)CCOC(=O)C(O)(c1ccccc1)c1ccccc1
inactive: [1] | [2] | [3] | [4] | [5]

OC(O)C(Cl)(Cl)Cl
inactive: [1] | [2] | [3] | [4] | [5]

O=C(N[C@@H]1N=C(c2ccccc2F)c2cccc3c2N(CC3)C1=O)c1cc2ccccc2[nH]1
inactive: [1] | [3] | [4] | [5]

CC[C@]1(O)CC[C@H]2[C@@H]3CCC4=CCCC[C@@H]4[C@H]3CC[C@@]21C
active: [5] 31.6 µM
not listed: [1] | [9] | [11] | [12]
inactive: all other assays above

CC[C@H](O)C(C[C@H](C)N(C)C)(c1ccccc1)c1ccccc1
inactive: [1] | [2] | [3] | [4] | [5]
active: [12] 50.1 µM

ClCCCN1CCN(c2cccc(Cl)c2)CC1
inactive: [1] | [2] | [3] | [4] | [5]

CC(C)=CCN1CC[C@@]2(C)c3cc(O)ccc3C[C@@H]1[C@@H]2C
inactive: [1] | [2] | [3] | [4] | [5] | [11]
active: [12] 28.2 µM

C[C@H](N)[C@H](O)c1ccc(O)c(O)c1
active: [2] 2 µM
not listed: [1] | [9] | [11] | [12]
inactive: all other assays above

CCCCCCCCCCCC[N+](C)(C)CCOc1ccccc1
inactive: [2] | [3] | [7] | [4]
active: [8] 22.4 µM

CCC(=O)O[C@H]1CC[C@H]2[C@@H]3CCC4=CC(=O)CC[C@]4(C)[C@H]3CC[C@]12C
not listed: [1] | [9] | [11] | [12]
inactive: all other assays above

C[C@]12Cc3nonc3C[C@@H]1CC[C@@H]1[C@@H]2CC[C@@]2(C)[C@H]1CC[C@]2(C)O
inactive: [2] | [3] | [7] | [10] | [4] | [5]

OC(c1ccccc1)(c1ccccc1)C1CCNCC1
active: [12] 15.8 µM
inactive: [1] | [2] | [3] | [4] | [5] | [11]
